The values that follow come from PubChem BioAssay AID738 (SRMLSC, 2007).

The inhibition is the change of the read-out against control, counted positive when it falls.

Structures are written as SMILES. About 4,900 (5%) of roughly 98,000 compounds were called active. Many of the other results were omitted from the sample, so actives are more common in it than they were. Unmarked numbers belong to inactive results. Cut-off read from the data, not from the text of the source: active = inhibition above about 30%; inactive = the rest.

A short description of this test: yeast control strain growth suppression – counter-screen for post-Golgi transport modulator project, primary screen (AID 738). The conditions noted are these: efflux-deficient yeast background strain, growth absorbance A615, 16 h; at 10 µM; stronger effect = higher value. (The purpose of a counterscreen is to sort out artefacts and off-target activity.)
Consider `CC(C)NS(=O)(=O)c1ccc(OCC(=O)Nc2ccc3c(c2)OCCO3)cc1`, for which the inhibition was 3.4%.
Consider `O=C(Nc1ccccc1)c1ccc2nsnc2c1`, for which the inhibition was 12.1%.
In the case of `Cc1c(NC(=O)c2cc(-c3ccc(Cl)s3)nc3ccccc23)c(=O)n(-c2ccccc2)n1C`, the inhibition is 44.6% (active).
Then `COCCn1nnnc1C(c1ccccc1Cl)N1CCN(c2ccccc2OC)CC1` (stereo not drawn), with 3.75%; and `O=C(Nc1ccccc1)c1ccccc1NC(=O)C(F)(F)F`, with 10.5%; and `OC(COc1ccc2ccccc2c1)CN1CCOCC1` (stereo not drawn), with 15.5%.
For the compound `FC(F)(F)c1nc2ccccc2nc1N/N=C/c1ccc(Cl)cc1`, the inhibition is -2.3%.
For `Cc1ccccc1N/N=C/c1ccc(N2CCOCC2)cc1`, the inhibition was 20%.
Next, `Cc1ccc(C(=O)N2CCCC2)c(F)c1F`: -0.75%; `Cc1cccc(NC(=O)CN2CCCN(S(=O)(=O)c3ccc(Br)s3)CC2)c1`: 41.2% (active).
Then `CCOc1c2ccc(C(=O)NCc3ccc(OC(F)(F)F)cc3)cc2nn1C`, with -2.75%.
Next, `CS(=O)(=O)N(CC(O)Cn1c2ccccc2c2ccccc21)c1cccc2ccccc12` (stereo not drawn): 46.2% (active); `O=C(O)c1ccc(NS(=O)(=O)c2cccc3nsnc23)cc1`: 18%; `COCCNS(=O)(=O)c1cc(Br)ccc1OC`: 2.48%.
With `Cc1ccc(CNC(=O)COc2ccc(S(=O)(=O)NC(C)C)cc2)cc1`, the inhibition is 36.6% (active).
Next, `O=C(NCc1cccnc1)c1cccnc1Sc1ccc(Cl)cc1`: -2.08%.
Next, `N#CC1=C(N)Oc2c(sc3ccccc23)C1c1ccco1` (stereo not drawn): 13.9%; `c1ccc2c(C[n+]3csc4ccccc43)cccc2c1`: 9.79%.
Then `CCOC(=O)C1=C(C)NC(C)=C(C(=O)OCC)C1c1ccccn1`, with -6.97%.
Regarding `Cc1sc(NC(=O)C2C3CCC(O3)C2C(=O)O)c(C(=O)OC(C)C)c1-c1ccc(Cl)cc1` (stereo not drawn), the inhibition is 16.9%.
`Cc1cc(C)c(C#N)c(SCc2[nH]nc3c2C(c2ccccc2)C(C#N)=C(N)O3)n1` (stereo not drawn): the inhibition was -0.29%.
Then `COCCNC(=O)Cn1cc2c(n1)CCCCC2`, with 2.72%; and `CS(=O)(=O)NCc1ccc(C(=O)NCc2ccccc2)cc1`, with 8.59%; and `CCC(=O)NC(NCC1CCCO1)C(Cl)(Cl)Cl` (stereo not drawn), with -2.21%.
Then `CCOC(=O)C1=C(CN2CCc3ccccc32)NC(=O)NC1c1ccc(Cl)cc1` (stereo not drawn), with 40.8% (active); and `CCOC(=O)C(=CNc1cccc(C)n1)C(=O)OCC`, with -2.27%.
Next, `CCOC(=O)c1nn(-c2cccc(C)c2)cc1C(=O)c1ccccc1`: 12.9%; `CCNc1nc(N)nc(-c2cc(Cl)ccc2OC)n1`: -4.76%.
